Data reported in the supplement of paper PMC10338343.
± gives the standard deviation.

test system: MILI (PIWIL2) piRISC loaded with L1MC piRNA (26 nt); assay: pre-steady-state target cleavage rate (min^-1); guide: L1MC piRNA 5'p-UAACUAAAUACUAUGCAAGCUGUAGG; MIWI and MILI are mouse PIWI proteins and EfPiwi is from a freshwater sponge; tags in brackets are library labels; higher = faster piRNA-guided slicing of the target; details: auxiliary factor: none (no GTSF1)
Outline: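 In HEPES–potassium acetate buffer at 33 °C, […] transcribed, DNA-blocked target RNA library was mixed with 1 nM active affinity-purified piRISC carrying one synthetic guide, with or without 500 nM GTSF1 partner protein, for 0–8 or 0–960 min. Uncleaved targets were sequenced and normalised to depth and to weakly complementary targets; three trials were pooled and k3 was capped at 0.0001 min^-1. The pre-steady-state cleavage rate followed from a burst-and-steady-state fit.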
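Note: 1 nM active piRISC with 0.1 nM target library at 33 °C single turnover.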

UCCUGGAUCAGGUUGCAUAGUUUUUAGUUA and UCCUGGAACAGCUAGCAUAGUAAUUAGUUA are within error of each other in “pre-steady-state target cleavage rate” value: 0.00644 ± 0.0022 for the first, 0.00801 ± 0.0026 for the second.

UCCUCCAACAGCUUGCAUAGUAUAUAGUUA and UCCUGGUAGUCCUUGCAUAGUAUUUAGUUA are within error of each other in “pre-steady-state target cleavage rate” value: 0.0056 ± 0.0022 for the first, 0.00932 ± 0.003 for the second.

First: UCCUGGAUCAGCUUGGAUAGUAUUUAGUAA
Second: UCCUGGAUGAGCUUGCAUAGUAUGUUAGUUA
The “pre-steady-state target cleavage rate” value of the first is lower: 0.00324 ± 0.0026 for the first, 0.0093 ± 0.0029 for the second.

First: UCCUGGAUCACCUUGCAUACUAUUUAGUUA
Second: UCCUCCUACAGCUUGCAUGGUAUUUAGUUA
The “pre-steady-state target cleavage rate” value of the first is lower: 0.00336 ± 0.0028 for the first, 0.00982 ± 0.003 for the second.

UCCUCCUACAGCUUGCAUAGUAUUUAGUCA and UCCUGGAACAGCUUGCAUAGUAUUUAGUGUA are within error of each other in “pre-steady-state target cleavage rate” value: 0.00856 ± 0.0028 for the first, 0.00523 ± 0.0026 for the second.

UCCUCCUACAGCAUGCAUAGUAUUUAGUUA and UCCUGCUACCAGCUUGCAUAGUAUUUAGUUA are within error of each other in “pre-steady-state target cleavage rate” value: 0.0117 ± 0.0029 for the first, 0.0115 ± 0.0033 for the second.

UCCUCCUACAGCUUGCAAAGUAUUUAGUUA and UCCUCCUACAGCUUGGAUAGUAUAUAGUUA are within error of each other in “pre-steady-state target cleavage rate” value: 0.00717 ± 0.0022 for the first, 0.0033 ± 0.0023 for the second.

UCCUGCUACAGCAUGCAUAGUAUAUAGUUA and UCCUGCUACACGAUGCAUAGUAUUUAGUAA are within error of each other in “pre-steady-state target cleavage rate” value: 0.0054 ± 0.0024 for the first, 0.00703 ± 0.0026 for the second.

UCCUGGAUGUCCCUGCAUAGUAUUUAGUUA and UCCUGGUACAGCUUGCAUAAUAUUUAGUUA are within error of each other in “pre-steady-state target cleavage rate” value: 0.00467 ± 0.0023 for the first, 0.0064 ± 0.0032 for the second.

UCCUGCUACAGGUAGCAUAGUAUUUAGUUA and UCCUGGUACAGCUUGCAUAGUAUUUAGUGUA are within error of each other in “pre-steady-state target cleavage rate” value: 0.00651 ± 0.0037 for the first, 0.00896 ± 0.0033 for the second.

UCCUGGUACAGCAUGCAUACUAUUUAGUUA and UCCUGGUACGAGCUUGCAUAGUAUUUAGUUA are within error of each other in “pre-steady-state target cleavage rate” value: 0.00694 ± 0.003 for the first, 0.0102 ± 0.0039 for the second.

UCCUGGAUGUCCGUUGCAUAGUAUUUAGUUA and UCCUCCUACAGAUUGCAUAGUAUUUAGUUA are within error of each other in “pre-steady-state target cleavage rate” value: 0.008 ± 0.0033 for the first, 0.00814 ± 0.0018 for the second.

UCCUGCUACAGCUUGCAUAGGUAUUUAGUUA and UCCUGGAUCUGCUUGCAUUGUAUUUAGUUA are within error of each other in “pre-steady-state target cleavage rate” value: 0.00421 ± 0.0024 for the first, 0.00477 ± 0.0023 for the second.

Going from UCCUGCUACUGCUUGGAUAGUAUUUAGUUA to UCCUGGAAUAGCUUGCAUAGUAUUUAGUUA, the “pre-steady-state target cleavage rate” value rises from 0.00763 ± 0.0018 to 0.0149 ± 0.0032.

Going from UCCUGCUUCAGCUUGCAUAGUAUUUAGUUA to UCCUGGAUCAGCUUCGAUAGUAUUUAGUUA, the “pre-steady-state target cleavage rate” value falls from 0.0109 ± 0.0023 to 0.0034 ± 0.0021.

UCCUGGUAGAGCUUGCAUAGUAUUUAGUUA and UCCUGCUACAGGUUGGAUAGUAUUUAGUUA are within error of each other in “pre-steady-state target cleavage rate” value: 0.00842 ± 0.0022 for the first, 0.00926 ± 0.0025 for the second.

UCCUGCUACAGCUUGCAAUGUAUUUAGUUA and UCCUGGAUGUCCUUCGCAUAGUAUUUAGUUA are within error of each other in “pre-steady-state target cleavage rate” value: 0.00809 ± 0.002 for the first, 0.00538 ± 0.0022 for the second.

First: UCCUGGAACAGCUUGCAUAGUAUCUUAGUUA
Second: UCCUGCUACAGCUUGCAUUGUAUUUUGUUA
The “pre-steady-state target cleavage rate” value of the first is higher: 0.00791 ± 0.0019 for the first, 0.00301 ± 0.0027 for the second.

UCCUGGAUGAGCUUGCAUAGUAUUUAGUAA and UCCUGGAAGAGCUUGCAUUGUAUUUAGUUA are within error of each other in “pre-steady-state target cleavage rate” value: 0.00773 ± 0.0026 for the first, 0.00838 ± 0.0031 for the second.

UCCUGCUACAGAUUGCAUAGUAUUUAGUUA and UCCUGGAACAGCCUGCAUAGUAUUUAGUUA are within error of each other in “pre-steady-state target cleavage rate” value: 0.0107 ± 0.0034 for the first, 0.00896 ± 0.0029 for the second.
